Test in all cases: DAPPL (digital affinity profiling via proximity ligation, sequencing); 10 mM Tris-HCl pH 7.5, 50 mM NaCl, 1 mM DTT, 4% glycerol, room temperature, 30 min; GST-TFs on glutathione beads, 16-mer random dsDNA library, 0.1% formaldehyde crosslink after washing; high values mean tight binding
One assay deals with T1, FEV (Homo sapiens, UniProt Q99581 1-238).
T1 sequence: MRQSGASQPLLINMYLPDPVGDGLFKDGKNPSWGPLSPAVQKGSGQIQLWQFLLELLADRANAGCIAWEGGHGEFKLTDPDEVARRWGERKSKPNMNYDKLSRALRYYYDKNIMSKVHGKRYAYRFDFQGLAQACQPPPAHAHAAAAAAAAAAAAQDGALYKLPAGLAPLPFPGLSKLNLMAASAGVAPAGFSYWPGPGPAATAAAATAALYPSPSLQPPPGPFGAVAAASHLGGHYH
The settings on record: protein: recombinant; tags: N-terminal GST; dsDNA, one strand shown. Put shortly: (§1)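 Binding signal is each hexamer's read frequency for a factor divided by its frequency in the tag-only sample. The factors were GST-fused human transcription factors from yeast, captured on glutathione beads, DNA-barcoded and pooled with that sample. Pools were incubated with 200 nmole of a random double-stranded 16-mer DNA library in Tris/NaCl/DTT/glycerol buffer at room temperature for 30 min, then washed, crosslinked with 0.1% formaldehyde, proximity-ligated with BsaI/T4 ligase (1 h, 37 °C), PCR-amplified and sequenced on an Illumina NextSeq500.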

Another assay deals with ETV5 (Homo sapiens, UniProt P41161 1-510). Conditions: protein: recombinant; tags: N-terminal GST; dsDNA, one strand shown. Put shortly: as §1
ETV5, sequence (P41161 whole entry): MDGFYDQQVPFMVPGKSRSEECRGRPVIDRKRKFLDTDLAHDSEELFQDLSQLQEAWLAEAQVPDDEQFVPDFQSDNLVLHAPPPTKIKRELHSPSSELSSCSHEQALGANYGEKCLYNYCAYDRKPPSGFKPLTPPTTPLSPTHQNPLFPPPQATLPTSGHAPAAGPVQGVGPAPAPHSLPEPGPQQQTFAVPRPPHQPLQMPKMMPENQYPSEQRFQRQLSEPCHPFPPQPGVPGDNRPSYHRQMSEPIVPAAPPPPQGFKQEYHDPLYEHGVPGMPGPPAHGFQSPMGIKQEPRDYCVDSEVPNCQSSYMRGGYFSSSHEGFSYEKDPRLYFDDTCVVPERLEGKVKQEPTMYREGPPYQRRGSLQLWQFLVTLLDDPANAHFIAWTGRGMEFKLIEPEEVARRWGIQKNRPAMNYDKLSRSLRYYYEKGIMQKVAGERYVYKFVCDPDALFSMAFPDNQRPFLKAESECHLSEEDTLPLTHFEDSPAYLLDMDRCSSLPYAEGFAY
The target in a further assay is HSF1 (Homo sapiens, UniProt Q00613 1-529). Conditions: protein: recombinant; tags: N-terminal GST; chain copies: 3; dsDNA, one strand shown. Put shortly:
as §1

In the next assay the target is T2, SPIC (Homo sapiens, UniProt Q8N5J4 1-248).
T2 sequence: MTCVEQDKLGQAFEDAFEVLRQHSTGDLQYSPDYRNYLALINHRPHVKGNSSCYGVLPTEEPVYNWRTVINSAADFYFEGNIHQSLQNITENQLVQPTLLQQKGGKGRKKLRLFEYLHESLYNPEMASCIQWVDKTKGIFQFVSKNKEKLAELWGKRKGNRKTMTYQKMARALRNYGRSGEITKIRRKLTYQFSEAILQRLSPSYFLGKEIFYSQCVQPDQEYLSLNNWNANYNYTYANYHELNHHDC
Conditions: protein: recombinant; tags: N-terminal GST; dsDNA, one strand shown. Put shortly:
as §1

Another assay deals with ELF4 (Homo sapiens, UniProt Q99607 1-663). The settings on record: protein: recombinant; tags: N-terminal GST; dsDNA, one strand shown. In outline:
as §1

The target in the next assay is T3, ELK4 (Homo sapiens, UniProt P28324-2 1-405).
T3 sequence: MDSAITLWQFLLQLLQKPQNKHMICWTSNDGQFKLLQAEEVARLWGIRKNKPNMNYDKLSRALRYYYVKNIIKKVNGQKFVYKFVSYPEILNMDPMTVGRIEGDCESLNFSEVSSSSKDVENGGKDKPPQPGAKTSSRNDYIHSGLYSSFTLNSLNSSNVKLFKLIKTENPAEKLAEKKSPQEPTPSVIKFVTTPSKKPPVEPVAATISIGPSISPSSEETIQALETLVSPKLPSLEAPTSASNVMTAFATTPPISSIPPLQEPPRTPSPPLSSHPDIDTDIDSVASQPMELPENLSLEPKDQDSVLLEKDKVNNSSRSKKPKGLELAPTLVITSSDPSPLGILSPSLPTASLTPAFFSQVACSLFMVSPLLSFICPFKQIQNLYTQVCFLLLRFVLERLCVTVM
The settings on record: protein: recombinant; tags: N-terminal GST; dsDNA, one strand shown. In outline: as §1

A further assay deals with T4, ETV2 (Homo sapiens, UniProt O00321 1-342).
T4 sequence: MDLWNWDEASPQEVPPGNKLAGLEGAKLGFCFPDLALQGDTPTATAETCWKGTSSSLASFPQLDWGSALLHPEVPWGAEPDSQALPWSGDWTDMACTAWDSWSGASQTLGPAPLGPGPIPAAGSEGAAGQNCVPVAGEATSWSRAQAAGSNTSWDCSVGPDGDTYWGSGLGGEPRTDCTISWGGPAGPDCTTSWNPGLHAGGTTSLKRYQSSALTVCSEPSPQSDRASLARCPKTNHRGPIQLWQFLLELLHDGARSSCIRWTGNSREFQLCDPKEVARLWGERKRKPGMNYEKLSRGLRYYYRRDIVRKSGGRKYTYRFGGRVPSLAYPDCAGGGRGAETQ
Conditions: protein: recombinant; tags: N-terminal GST; dsDNA, one strand shown. In outline:
as §1

In the next assay the target is T5, ELF3 (Homo sapiens, UniProt P78545 1-371).
T5 sequence: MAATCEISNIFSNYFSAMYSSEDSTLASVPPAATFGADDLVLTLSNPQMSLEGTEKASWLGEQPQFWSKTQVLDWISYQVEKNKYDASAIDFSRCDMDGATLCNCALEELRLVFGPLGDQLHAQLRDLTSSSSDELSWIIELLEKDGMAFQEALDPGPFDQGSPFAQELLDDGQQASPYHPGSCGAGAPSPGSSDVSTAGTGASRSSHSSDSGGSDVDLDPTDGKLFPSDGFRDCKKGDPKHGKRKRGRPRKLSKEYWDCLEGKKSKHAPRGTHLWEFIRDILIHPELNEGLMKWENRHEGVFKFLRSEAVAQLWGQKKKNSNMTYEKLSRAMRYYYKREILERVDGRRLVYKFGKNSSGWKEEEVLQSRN
The settings on record: protein: recombinant; tags: N-terminal GST; dsDNA, one strand shown. Put shortly: as §1

For the next assay, the target named is CRX (Homo sapiens, UniProt O43186 1-299). Conditions: protein: recombinant; tags: N-terminal GST; dsDNA, one strand shown. In outline:
as §1

A further assay deals with ETV1 (Homo sapiens, UniProt P50549 1-477). Conditions: protein: recombinant; tags: N-terminal GST; dsDNA, one strand shown. Put shortly:
as §1

The target of another assay is T6, ERF (Homo sapiens, UniProt P50548 1-548).
T6 sequence: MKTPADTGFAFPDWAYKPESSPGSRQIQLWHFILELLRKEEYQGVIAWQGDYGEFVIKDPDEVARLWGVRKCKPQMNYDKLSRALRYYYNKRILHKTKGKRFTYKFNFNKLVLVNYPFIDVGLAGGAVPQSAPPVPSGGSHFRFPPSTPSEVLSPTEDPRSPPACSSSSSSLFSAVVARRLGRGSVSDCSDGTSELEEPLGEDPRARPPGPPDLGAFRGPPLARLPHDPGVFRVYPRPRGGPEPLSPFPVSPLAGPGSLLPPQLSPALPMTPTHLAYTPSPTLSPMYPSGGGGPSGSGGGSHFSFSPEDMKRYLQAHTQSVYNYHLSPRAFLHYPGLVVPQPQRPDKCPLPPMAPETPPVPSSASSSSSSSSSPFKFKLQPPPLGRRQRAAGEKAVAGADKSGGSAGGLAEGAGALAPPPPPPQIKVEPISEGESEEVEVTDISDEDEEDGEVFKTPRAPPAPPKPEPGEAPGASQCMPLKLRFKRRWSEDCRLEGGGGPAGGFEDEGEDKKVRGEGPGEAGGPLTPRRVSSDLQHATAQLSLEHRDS
Conditions: protein: recombinant; tags: N-terminal GST; dsDNA, one strand shown. In outline: as §1

The target in the next assay is T7, ETV3L (Homo sapiens, UniProt Q6ZN32 1-361).
T7 sequence: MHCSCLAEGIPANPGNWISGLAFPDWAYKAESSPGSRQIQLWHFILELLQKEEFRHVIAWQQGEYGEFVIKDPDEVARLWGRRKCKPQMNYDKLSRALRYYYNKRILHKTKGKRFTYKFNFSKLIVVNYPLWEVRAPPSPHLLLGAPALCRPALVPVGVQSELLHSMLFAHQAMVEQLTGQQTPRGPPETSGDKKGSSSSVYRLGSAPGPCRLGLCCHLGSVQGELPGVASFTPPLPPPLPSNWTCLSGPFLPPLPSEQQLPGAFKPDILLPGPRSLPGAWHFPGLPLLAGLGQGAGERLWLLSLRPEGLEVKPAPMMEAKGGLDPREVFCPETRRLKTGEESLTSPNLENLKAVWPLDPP
Conditions: protein: recombinant; tags: N-terminal GST; dsDNA, one strand shown. Put shortly:
as §1

In a further assay the target is T8, ETS2 (Homo sapiens, UniProt P15036 1-469).
T8 sequence: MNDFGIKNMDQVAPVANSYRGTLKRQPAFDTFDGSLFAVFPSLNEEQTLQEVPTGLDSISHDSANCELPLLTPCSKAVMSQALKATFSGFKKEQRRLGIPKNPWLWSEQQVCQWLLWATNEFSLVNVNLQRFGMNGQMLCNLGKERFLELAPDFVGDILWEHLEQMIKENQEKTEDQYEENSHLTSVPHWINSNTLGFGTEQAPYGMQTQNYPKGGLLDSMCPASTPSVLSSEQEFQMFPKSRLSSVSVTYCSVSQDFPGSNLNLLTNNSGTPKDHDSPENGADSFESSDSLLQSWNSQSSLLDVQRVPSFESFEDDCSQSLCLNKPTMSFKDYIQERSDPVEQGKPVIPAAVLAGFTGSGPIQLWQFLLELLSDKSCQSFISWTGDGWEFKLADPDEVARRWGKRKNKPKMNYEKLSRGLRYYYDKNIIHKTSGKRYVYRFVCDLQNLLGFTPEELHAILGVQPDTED
Conditions: protein: recombinant; tags: N-terminal GST; dsDNA, one strand shown. Put shortly:
as §1

In the next assay the target is T9, SPDEF (Homo sapiens, UniProt O95238 1-335).
T9 sequence: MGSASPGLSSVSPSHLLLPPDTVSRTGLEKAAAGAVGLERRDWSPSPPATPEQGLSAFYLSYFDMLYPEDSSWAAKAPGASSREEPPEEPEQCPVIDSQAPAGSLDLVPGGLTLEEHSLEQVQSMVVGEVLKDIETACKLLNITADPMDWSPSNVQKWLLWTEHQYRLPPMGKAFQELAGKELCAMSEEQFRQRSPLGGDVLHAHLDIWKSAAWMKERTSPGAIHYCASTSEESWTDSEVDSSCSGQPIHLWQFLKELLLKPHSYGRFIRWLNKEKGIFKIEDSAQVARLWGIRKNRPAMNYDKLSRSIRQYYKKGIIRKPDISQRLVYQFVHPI
Conditions: protein: recombinant; tags: N-terminal GST; dsDNA, one strand shown. In outline:
as §1

The target of the next assay is T10, ETV7 (Homo sapiens, UniProt Q9Y603 1-341).
T10 sequence: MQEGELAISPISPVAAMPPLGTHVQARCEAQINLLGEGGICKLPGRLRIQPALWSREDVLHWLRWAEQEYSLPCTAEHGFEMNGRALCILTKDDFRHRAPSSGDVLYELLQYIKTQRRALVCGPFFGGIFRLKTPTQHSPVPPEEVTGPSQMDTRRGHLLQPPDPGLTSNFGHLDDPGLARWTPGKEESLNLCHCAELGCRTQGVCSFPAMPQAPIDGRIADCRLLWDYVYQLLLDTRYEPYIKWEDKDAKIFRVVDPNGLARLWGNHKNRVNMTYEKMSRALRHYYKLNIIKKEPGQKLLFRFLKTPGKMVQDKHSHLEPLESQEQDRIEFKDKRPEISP
The settings on record: protein: recombinant; tags: N-terminal GST; dsDNA, one strand shown. In outline:
as §1

The target in a further assay is T11, ELF5 (Homo sapiens, UniProt Q9UKW6-2 1-255).
T11 sequence: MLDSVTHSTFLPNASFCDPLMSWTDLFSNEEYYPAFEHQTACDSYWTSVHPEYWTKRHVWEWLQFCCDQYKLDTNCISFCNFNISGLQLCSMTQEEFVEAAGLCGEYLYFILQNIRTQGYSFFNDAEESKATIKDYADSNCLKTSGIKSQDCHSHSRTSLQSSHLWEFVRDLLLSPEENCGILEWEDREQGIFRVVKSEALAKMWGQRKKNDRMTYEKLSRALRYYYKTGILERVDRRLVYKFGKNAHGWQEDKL
The settings on record: protein: recombinant; tags: N-terminal GST; dsDNA, one strand shown. In outline:
as §1

For another assay, the target named is T12, ETV3 (Homo sapiens, UniProt P41162-2 1-143).
T12 sequence: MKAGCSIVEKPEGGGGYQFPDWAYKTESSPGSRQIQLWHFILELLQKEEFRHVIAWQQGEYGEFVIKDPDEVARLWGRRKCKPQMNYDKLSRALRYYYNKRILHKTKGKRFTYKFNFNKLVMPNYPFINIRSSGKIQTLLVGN
The settings on record: protein: recombinant; tags: N-terminal GST; dsDNA, one strand shown. In outline: as §1

Another assay concerns the target ETV6 (Homo sapiens, UniProt P41212 1-452). Conditions: protein: recombinant; tags: N-terminal GST; dsDNA, one strand shown. In outline:
as §1

CRX, sequence (O43186 whole entry): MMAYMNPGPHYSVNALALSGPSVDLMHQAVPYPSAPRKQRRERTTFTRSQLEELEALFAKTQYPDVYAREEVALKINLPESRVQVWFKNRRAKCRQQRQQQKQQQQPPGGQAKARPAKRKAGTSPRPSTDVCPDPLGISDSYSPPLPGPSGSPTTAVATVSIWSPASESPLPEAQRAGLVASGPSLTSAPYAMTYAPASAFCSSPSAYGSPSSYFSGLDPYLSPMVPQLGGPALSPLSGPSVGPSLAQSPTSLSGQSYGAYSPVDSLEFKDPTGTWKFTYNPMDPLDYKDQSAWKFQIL
HSF1, sequence (Q00613 whole entry): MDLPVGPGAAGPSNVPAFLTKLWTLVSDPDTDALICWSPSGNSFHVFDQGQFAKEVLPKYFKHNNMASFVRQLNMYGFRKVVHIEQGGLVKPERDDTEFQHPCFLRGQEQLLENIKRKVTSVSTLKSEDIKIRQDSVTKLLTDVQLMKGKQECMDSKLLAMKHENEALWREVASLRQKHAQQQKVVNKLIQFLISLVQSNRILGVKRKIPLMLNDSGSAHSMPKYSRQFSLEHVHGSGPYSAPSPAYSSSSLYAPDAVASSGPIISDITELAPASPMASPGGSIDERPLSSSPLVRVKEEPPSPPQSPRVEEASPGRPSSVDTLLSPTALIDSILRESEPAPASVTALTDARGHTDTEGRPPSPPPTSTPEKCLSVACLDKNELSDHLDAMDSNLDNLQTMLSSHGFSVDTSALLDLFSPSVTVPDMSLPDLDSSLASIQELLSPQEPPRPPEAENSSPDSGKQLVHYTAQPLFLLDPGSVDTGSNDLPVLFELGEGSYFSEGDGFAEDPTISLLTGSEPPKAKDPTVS
ETV1, sequence (P50549 whole entry): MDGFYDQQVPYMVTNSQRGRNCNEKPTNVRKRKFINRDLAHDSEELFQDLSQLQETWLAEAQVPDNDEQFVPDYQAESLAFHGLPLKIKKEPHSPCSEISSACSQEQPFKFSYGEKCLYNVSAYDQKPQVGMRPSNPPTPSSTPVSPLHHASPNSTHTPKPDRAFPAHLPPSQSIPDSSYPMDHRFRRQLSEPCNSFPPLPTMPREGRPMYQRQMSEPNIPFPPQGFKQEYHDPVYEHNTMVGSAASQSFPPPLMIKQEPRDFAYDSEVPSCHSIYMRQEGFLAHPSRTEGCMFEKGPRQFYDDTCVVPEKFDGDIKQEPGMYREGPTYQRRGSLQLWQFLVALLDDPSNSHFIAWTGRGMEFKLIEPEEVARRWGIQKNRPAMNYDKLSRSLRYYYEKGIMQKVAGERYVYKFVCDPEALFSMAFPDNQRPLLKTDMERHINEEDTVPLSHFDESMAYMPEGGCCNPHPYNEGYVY
ETV6, sequence (P41212 whole entry): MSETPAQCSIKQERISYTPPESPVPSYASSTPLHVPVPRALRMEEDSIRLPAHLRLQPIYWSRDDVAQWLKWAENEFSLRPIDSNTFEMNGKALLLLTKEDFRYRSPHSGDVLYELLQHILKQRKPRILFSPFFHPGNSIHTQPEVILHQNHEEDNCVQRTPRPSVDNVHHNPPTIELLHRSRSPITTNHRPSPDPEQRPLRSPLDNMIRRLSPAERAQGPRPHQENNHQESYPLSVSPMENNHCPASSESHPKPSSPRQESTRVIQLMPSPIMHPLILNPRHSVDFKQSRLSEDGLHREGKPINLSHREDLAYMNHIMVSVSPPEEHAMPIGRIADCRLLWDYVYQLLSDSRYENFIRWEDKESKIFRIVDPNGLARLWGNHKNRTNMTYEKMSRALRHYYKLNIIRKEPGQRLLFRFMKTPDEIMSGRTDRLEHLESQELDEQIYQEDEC
ELF4, sequence (Q99607 whole entry): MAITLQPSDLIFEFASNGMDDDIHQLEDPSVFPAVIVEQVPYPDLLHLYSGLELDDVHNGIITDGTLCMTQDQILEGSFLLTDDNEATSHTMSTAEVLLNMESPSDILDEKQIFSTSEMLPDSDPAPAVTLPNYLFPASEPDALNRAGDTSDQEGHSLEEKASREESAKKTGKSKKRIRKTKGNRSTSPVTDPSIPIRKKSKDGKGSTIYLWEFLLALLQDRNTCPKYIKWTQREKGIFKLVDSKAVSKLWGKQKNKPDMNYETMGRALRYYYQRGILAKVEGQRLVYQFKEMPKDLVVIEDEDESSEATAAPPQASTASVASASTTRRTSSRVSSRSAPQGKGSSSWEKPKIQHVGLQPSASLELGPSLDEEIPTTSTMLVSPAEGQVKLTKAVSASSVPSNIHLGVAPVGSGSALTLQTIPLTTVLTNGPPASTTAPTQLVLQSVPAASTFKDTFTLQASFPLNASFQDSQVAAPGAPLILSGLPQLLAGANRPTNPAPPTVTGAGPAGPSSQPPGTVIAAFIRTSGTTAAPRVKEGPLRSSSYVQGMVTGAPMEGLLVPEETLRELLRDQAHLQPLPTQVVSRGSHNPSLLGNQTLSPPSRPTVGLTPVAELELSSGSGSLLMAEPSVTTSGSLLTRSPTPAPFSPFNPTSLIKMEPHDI

Turning to AAACAA, the binding signal with FEV is 1.28 fold enrichment (6-mer frequency, TF over GST control); with ETV5 it was 1.28 fold enrichment (6-mer frequency, TF over GST control); with HSF1, 1.23 fold enrichment (6-mer frequency, TF over GST control); with SPIC, 1.33 fold enrichment (6-mer frequency, TF over GST control); in the assay with ELF4, 1.31 fold enrichment (6-mer frequency, TF over GST control); with ELK4, 1.28 fold enrichment (6-mer frequency, TF over GST control). Further, the binding signal with ETV2 was 1.31 fold enrichment (6-mer frequency, TF over GST control); with ELF3, 1.49 fold enrichment (6-mer frequency, TF over GST control); with CRX, 1.06 fold enrichment (6-mer frequency, TF over GST control); with ETV1 it was 1.32 fold enrichment (6-mer frequency, TF over GST control); in the assay with ERF, 1.25 fold enrichment (6-mer frequency, TF over GST control); with ETV3L, 1.32 fold enrichment (6-mer frequency, TF over GST control). Besides, the binding signal was 1.32 fold enrichment (6-mer frequency, TF over GST control) in the assay with ETS2; 1.27 fold enrichment (6-mer frequency, TF over GST control) in the assay with SPDEF; 1.28 fold enrichment (6-mer frequency, TF over GST control) with ETV7; 1.28 fold enrichment (6-mer frequency, TF over GST control) in the assay with ELF5; 1.3 fold enrichment (6-mer frequency, TF over GST control) with ETV3; 1.31 fold enrichment (6-mer frequency, TF over GST control) with ETV6.

(Values after paper PMC7862700, “An all-to-all approach to the identification of sequence-specific readers for epigenetic DNA modifications on cytosine”.)
